# High-throughput results deposited in PubChem BioAssay by National Center for Advancing Translational Sciences (NCATS).
# uPA generation: cell surface uPA generation inhibition | Potency, µM (series often up to 38.3 µM), actives largely listed as inhibitors | cell surface uPA generation assay, qHTS | AID 540303 | 0.31% of 330,000 active; active means well fitted inhibition curve with a large enough effect; inconclusive means small, poorly fitted or top-dose-only effect; inactive means no such curve, though single readings can be large or run the other way; tested in mouse RAW 264.7 cells; further: nearly all actives have a fitted effect of over 55% in size
# p53 reactivation: restores transcriptional activity of mutant p53; H1299 p53-A138V BP100-luciferase reporter, luminescence, 24 h; AID 504706; 0.063% of 320,000 active; Potency, µM (top dose mostly 92.2 µM), actives largely listed as activators; further: nearly all actives have a fitted effect of over 45% in size
#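 p53-null H1299 cells stably carrying temperature-sensitive p53-A138V and a BP100-luciferase reporter were pinned with compounds (4-point, 1:5 series) and held 24 hrs at 37 deg C. Luminescence was read 10 min after detection reagent.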
# hERG WT inh: KCNH2 (human, wildtype) channel inhibition; Q12809; U2OS, BacMam KCNH2, thallium flux FluxOr; hits give low values; activity change, % at 1.84 µM; 0.37% of 340,000 active; AID 720551;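 active means maximum activity change below -70%; inconclusive means maximum activity change between -70% and -50%; inactive means maximum activity change above -50%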
#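 U2OS cells transduced with wild-type KCNH2 virus are loaded with FluxOr dye for 45 min, and thallium flux is measured in kinetic reads before and after stimulation buffer. Rate constants are normalized to DMSO controls.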
# KCNH2 3.1 inh: inhibitors of human KCNH2 3.1 potassium channel isoform. AID 720553. 0.95% of 340,000 active. activity change, % (tested at about 1.8 µM). U2OS KCNH2 3.1, thallium flux FluxOr; hits give low values;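 active means maximum activity change below -70%; inconclusive means maximum activity change from -70% to -50%; inactive means maximum activity change above -50%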;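 further: thallium influx rate constant from kinetic fluorescence after stimulation buffer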
#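 U2OS cells transduced with KCNH2 3.1 mutant virus (1.77 x 10^8 /mL, 4 h), plated overnight at 37 C, loaded 45 min with FluxOr dye plus Red40 quencher. Thallium flux rate constant from kinetic reads after stimulation buffer, normalised to controls.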
# S-ASM inh: blocks human secretory acid sphingomyelinase. P17405. 0.006% of 340,000 active. placental ASM, HMU-PC fluorogenic substrate, 60 min. Potency, µM (titrated, usually from 57.5 µM), actives largely listed as inhibitors
# Target sequence (P17405 47-631 limits assumed): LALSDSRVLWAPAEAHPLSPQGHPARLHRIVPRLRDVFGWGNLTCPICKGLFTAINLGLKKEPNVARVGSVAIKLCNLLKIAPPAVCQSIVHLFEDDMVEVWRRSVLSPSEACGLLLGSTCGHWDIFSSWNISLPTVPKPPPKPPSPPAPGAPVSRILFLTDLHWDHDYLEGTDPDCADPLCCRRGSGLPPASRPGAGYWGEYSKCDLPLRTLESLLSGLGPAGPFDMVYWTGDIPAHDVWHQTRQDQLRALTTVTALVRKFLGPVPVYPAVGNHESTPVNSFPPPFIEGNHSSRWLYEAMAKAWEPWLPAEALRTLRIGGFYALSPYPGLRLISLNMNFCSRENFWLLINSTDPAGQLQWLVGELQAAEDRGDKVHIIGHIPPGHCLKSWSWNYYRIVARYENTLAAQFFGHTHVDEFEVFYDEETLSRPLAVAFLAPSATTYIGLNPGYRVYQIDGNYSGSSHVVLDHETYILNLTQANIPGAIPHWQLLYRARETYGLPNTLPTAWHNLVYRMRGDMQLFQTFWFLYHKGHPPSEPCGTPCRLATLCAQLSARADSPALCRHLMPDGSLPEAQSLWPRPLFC
#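 qHTS format. ASM enzyme prepared from human placenta hydrolyses the fluorogenic substrate HMU-PC0 (9 uM final) over 60 min at 37 °C after a 10 min compound preincubation.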
# Mm-Cpn inhibitor: blocks the Methanococcus maripaludis chaperonin Mm-Cpn | purified Mm-Cpn ATPase, ADP Transcreener TR-FRET | Potency, µM (series often up to 76.9 µM), most hits filed as inhibitors | 0.031% of 330,000 active; further: nearly all actives have a fitted effect of over 80% in size
#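 Inhibition of chaperonin ATP hydrolysis is measured as reduced ADP production, detected by competitive TR-FRET in which signal falls with ADP. Final enzyme 25 nM and ATP 10 uM, reacted 30 min at 37°C.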
# A number is an active result; - = inactive; ? = inconclusive; . = no result given; ! = not confirmed by another sample; [ ] = dose if it differs, or a comment. This is a sample that favours compounds with a hit; in the whole collection about 1.4% have one here. Unless noted, the call rests on the fitted dose curve; in most records, active means well fitted curve in the direction sought with a large enough effect; inconclusive means small, poorly fitted or top-dose-only effect, or another doubt; inactive means no such curve, though single readings can be large; an effect the other way counts as inactive or inconclusive.
SMILES,uPA generation,p53 reactivation,hERG WT inh,KCNH2 3.1 inh,S-ASM inh,Mm-Cpn inhibitor
CCOc1ccc(CN2CCC(n3nccc3NC(=O)CCCc3ccccc3)CC2)cc1,-,-,-132,-,-,-
CCC(=O)Nc1nonc1-c1nc2ccccc2n1Cc1cccc2ccccc12,-,-,-,-85,-,-
CCOc1ccccc1CN1CCCC(C(=O)c2ccc(OC)c(OC)c2)C1 (stereo not given),-,.,-,-,-,-
Cc1cccnc1NC(=O)c1ccc([N+](=O)[O-])o1,-,11µM,-,-,-,-
COc1ccc(C(=O)C2CCCN(Cc3cn(C)nc3-c3ccccc3)C2)cc1F (stereo not given),-,-,-,-71,-,-
CCn1c(C)cc(C(=O)COC(=O)CNC(=O)c2ccco2)c1C,.,.,-,-,.,.
CC1CCC(C(C)C)C(OC(=O)Cn2c(-c3ccc(Br)cc3)[n+](C)c3ccccc32)C1 (stereo not given),-,-,-104!,?,-,-
CCC(=O)Nc1nonc1-c1nc2ccccc2n1Cc1ccccc1,-,-,-,-,-,-
COc1cccc(-c2nnc(-c3ccco3)o2)c1,-,40µM,-,-,-,-
CCN(c1ccccc1)S(=O)(=O)c1cccc(C(=O)NCC(c2ccco2)N2CCCCC2)c1 (stereo not given),-,.,-,-,-,.
CCOc1cccc(CN2CCC(n3nccc3NC(=O)CCCc3ccccc3)CC2)c1,-,-,-,-,-,-
C=CCn1cnnc1SCC(=O)Nc1cccnc1Cl,.,-,.,.,.,-
Nc1nonc1OCCN1CCN(c2ccc([N+](=O)[O-])c3cccnc23)CC1,-,-,-,-,-,-
Cc1nc2c(=O)[nH]c(=S)[nH]c2[nH]c1=O,-,.,-,-,-,.
COc1ccc(-c2c(-c3ccccc3OC)sc3ccccc23)cc1,-,.,-,-,-,14µM
O=C(Nc1ccccc1OC(F)F)c1ccc(N2CCCC2=O)cc1,.,.,-,-,.,.
O=C(CC1C(=O)NCCN1Cc1ccccc1)NC1CCCCC1 (stereo not given),.,.,-,-,.,.
O=C1/C(=C\c2ccco2)CCC/C1=C\c1ccco1,-,25µM,-,-,-,-
Cc1ccc(C(=O)Nc2ncccc2C)o1,-,.,-,-,-,.
CN(C)c1ccnc(Nc2ccccc2)c1C#N,-,-,-,-90,-,-
CCN(CC(=O)Nc1c(F)cccc1F)C(=O)CCNC(=O)c1ccc([N+](=O)[O-])cc1,-,-,-,-,-,-
O=c1c(Cl)c(Cl)cnn1-c1ccccc1,3.5µM,-,-,-,-,-
C/C(=N\Nc1nc(C)cc(-c2ccccc2)n1)c1cccc(N)c1,10µM,-,-,-,-,-
Cc1ccccc1NC(=O)CSc1nc(-c2cccs2)nc2cc(=O)[nH]n12,.,.,.,.,.,-
CSc1ccccc1C(=O)C1CCCN(Cc2c(C)n(C)n(-c3ccccc3)c2=O)C1 (stereo not given),-,-,-149.5,-188.0,-,-
SMILES,uPA generation,p53 reactivation,hERG WT inh,KCNH2 3.1 inh,S-ASM inh,Mm-Cpn inhibitor
CC(C)Cc1cc(CN2CCC(CO)(Cc3cccc(C(F)(F)F)c3)CC2)[nH]n1,-,-,-105,-83,-,-
CCCCCCCCCCOC(=O)Cn1c(COc2ccccc2C)[n+](C)c2ccccc21,-,.,?,-81,?,-
CCN(CC(=O)Nc1ccc2c(c1)OCCO2)C(=O)/C=C/c1cc(Br)ccc1OC,.,.,-,-,.,.
S=c1[nH]nc(-c2cccnc2)n1/N=C/c1ccc(Br)s1,-,-,-,-99,-,-
CO/N=C/c1ccc(N2CCN(C(=O)c3ccc(C)cc3)CC2)c([N+](=O)[O-])c1,.,-,-,-98,-,-
CCOc1cccc2sc(N(CCCN(C)C)C(=O)c3ccc(S(=O)(=O)N4CCc5ccccc5C4)cc3)nc12,-,-,-,-,-,-
Cc1c(C(=O)N2CCN(CCc3ccccn3)CC2)oc2ccc(Cl)cc12,-,-,-,-103,-,-
COc1cccc(NC(=O)CN(C)C(=O)c2ccccn2)c1,-,-,-,-,-,-
CCOc1ccc(-n2nc3ccc(N)cc3n2)cc1,10µM,-,-,-,-,-
CCCCn1c(C)cc2c(c1=O)[C@H]1O[C@](CCCC)(Cc3c1ccc1ccccc31)O2,.,.,.,.,.,-[15.4 µM]
O=C(Nc1ccc(Cl)cc1)c1nc[nH]c1C(=O)Nc1ccccc1F,.,.,-,-,.,.
c1ccc(-n2nnnc2Sc2n[nH]c(-c3ccncc3)n2)cc1,-,-,-200,-189,-,-
O=C(Nc1ccccc1)c1ccc(S(=O)(=O)N2CCCCC2)cc1,-,-,-,-,-,-
COC(=O)C[C@@H]1C[C@@H]2c3cc(NC(=O)NC4CCCCC4)ccc3O[C@@H]2[C@H](CO)O1,.,.,-,-,.,.
CN(C)CCCN(C(=O)c1ccc(S(=O)(=O)N(C)C2CCCCC2)cc1)c1nc2ccc(F)cc2s1,-,-,-,-,-,-
Cc1cccc(Nc2ncccc2C(=O)NCc2cccs2)c1C,-,-,-,-73,-,-
O=C(Nc1ccccc1Cl)c1ccccc1Cl,-,-,-,-,-,-
CCN(CC)S(=O)(=O)c1ccc(Cl)c(NC(=O)COC(=O)c2nc3nc(C)cc(C)n3n2)c1,-,-,-,-,-,-
C/C(NC(=O)c1ccccc1F)=C1\C(=O)C[C@@H]2[C@H]1C2(C)C,-,13µM,-,-,-,-
CCCNC(=O)C1CN(C(=O)c2nn(Cc3ccccc3)c(=O)c3ccccc23)c2ccccc2O1 (stereo not given),-,-,-,-,-,-
CCOC(=O)C1=C(C)N=C2c3ccccc3C(=O)C2C1c1ccc(Cl)cc1 (stereo not given),-,-,-,-105,?,-
O=C(C[n+]1cc(-c2ccc(Br)cc2)n2c1CCCCC2)c1ccccc1,-,-,-,-,-,-
CCOC(=O)c1cn(-c2c(Cl)cccc2Cl)c2cc(Cl)c([N+](=O)[O-])cc2c1=O,8.9µM,-,-,-,-,-
COC(=O)c1c(-c2ccc(SC)cc2)sc2ccccc12,?,?,-,-,-,?
CCc1nc(SCC(=O)N2CCCCC2)c2c(=O)n(C)c(=O)n(C)c2n1,-,-,-,-,-,-
COc1ccccc1NS(=O)(=O)c1cccc(C(=O)N/N=C/c2ccc([N+](=O)[O-])o2)c1,?,-,-,-,-,-
CCC(CC)C(=O)Nc1cccc(SC)c1,.,-,.,.,.,-
